Assay outcomes deposited in PubChem BioAssay by Broad Institute.
Most compounds without a hit are left out; they make up all but 2.8% or so of the library.
PAX8 inh HTS – inhibitors of PAX8 transcriptional activity in RMG-I cells. hit rate 1.2% among 360,000. AID 652154. inhibition, % at 12.6 µM. RMG-I TPO-luciferase reporter, SteadyGlo, 24 h;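 active means mean replicate inhibition at least 60% with every replicate also reaching 60%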;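 further: luciferase light reporting Pax8 driven TPO promoter activity; plate controls were median of neutral control wells for no effect and mitoxantrone controls for full effect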
LMP1 NFkB inh – Epstein-Barr LMP1 NF-kappaB reporter inhibition. hit rate 0.69% among 350,000. inhibition, % at 12.5 µM. AID 504558. LMP1-induced NF-kappaB luciferase reporter cells, luminescence; in the data active means inhibition above about 41%;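 further: 0% = neutral control wells and 100% = reference inhibitor control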
Glyco luc inh – blocks N-linked glycosylation in D54 reporter cells | reporter increase, % at 12.5 µM | hit rate 0.23% among 360,000 | D54 ERlucT glycosylation luciferase reporter, 24 h; percent of 100 nM tunicamycin response | AID 588692;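 active means mean luciferase reporter signal, scaled so untreated is 0 and the glycosylation-blocking control 100, at or above a set limit in every replicate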;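 further: luciferase carries N-glycosylation sites so blocking glycosylation raises the light; 0% = median of neutral control wells and 100% = median of 100 nM tunicamycin wells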
Env fusion inh – blocks HIV Env-driven cell-cell fusion; HeLa-JRFL Env/CEM21 cell fusion, luciferase; inhibition, % at 12.3 µM; hit rate 1.1% among 360,000;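 active means mean replicate inhibition score of at least 50 and every replicate individually at or above 50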;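 further: 0% = plate neutral controls and 100% = maraviroc near 300 nM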
Shn3 inh set2 – reduces Shn3 3'UTR luciferase signal in osteoblasts. inhibition, % at 12.5 µM. Clone20 osteoblast Shn3 3'UTR firefly luciferase, 24 h. hit rate 0.52% among 360,000. AID 588674;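 active means mean inhibition of at least 75% with every replicate also reaching 75%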;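 further: 0% = median of neutral control wells and 100% = pilot-screen positive control compound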
NSD2 HMT inh – inhibitors of human histone methyltransferase NSD2; NSD2 peptide methylation, AlphaScreen, 120 min; hit rate 0.54% among 310,000; inhibition, % at 12.5 µM; AID 743445; in the data active means inhibition above about 50%
Target sequence (O96028 whole entry, looked up): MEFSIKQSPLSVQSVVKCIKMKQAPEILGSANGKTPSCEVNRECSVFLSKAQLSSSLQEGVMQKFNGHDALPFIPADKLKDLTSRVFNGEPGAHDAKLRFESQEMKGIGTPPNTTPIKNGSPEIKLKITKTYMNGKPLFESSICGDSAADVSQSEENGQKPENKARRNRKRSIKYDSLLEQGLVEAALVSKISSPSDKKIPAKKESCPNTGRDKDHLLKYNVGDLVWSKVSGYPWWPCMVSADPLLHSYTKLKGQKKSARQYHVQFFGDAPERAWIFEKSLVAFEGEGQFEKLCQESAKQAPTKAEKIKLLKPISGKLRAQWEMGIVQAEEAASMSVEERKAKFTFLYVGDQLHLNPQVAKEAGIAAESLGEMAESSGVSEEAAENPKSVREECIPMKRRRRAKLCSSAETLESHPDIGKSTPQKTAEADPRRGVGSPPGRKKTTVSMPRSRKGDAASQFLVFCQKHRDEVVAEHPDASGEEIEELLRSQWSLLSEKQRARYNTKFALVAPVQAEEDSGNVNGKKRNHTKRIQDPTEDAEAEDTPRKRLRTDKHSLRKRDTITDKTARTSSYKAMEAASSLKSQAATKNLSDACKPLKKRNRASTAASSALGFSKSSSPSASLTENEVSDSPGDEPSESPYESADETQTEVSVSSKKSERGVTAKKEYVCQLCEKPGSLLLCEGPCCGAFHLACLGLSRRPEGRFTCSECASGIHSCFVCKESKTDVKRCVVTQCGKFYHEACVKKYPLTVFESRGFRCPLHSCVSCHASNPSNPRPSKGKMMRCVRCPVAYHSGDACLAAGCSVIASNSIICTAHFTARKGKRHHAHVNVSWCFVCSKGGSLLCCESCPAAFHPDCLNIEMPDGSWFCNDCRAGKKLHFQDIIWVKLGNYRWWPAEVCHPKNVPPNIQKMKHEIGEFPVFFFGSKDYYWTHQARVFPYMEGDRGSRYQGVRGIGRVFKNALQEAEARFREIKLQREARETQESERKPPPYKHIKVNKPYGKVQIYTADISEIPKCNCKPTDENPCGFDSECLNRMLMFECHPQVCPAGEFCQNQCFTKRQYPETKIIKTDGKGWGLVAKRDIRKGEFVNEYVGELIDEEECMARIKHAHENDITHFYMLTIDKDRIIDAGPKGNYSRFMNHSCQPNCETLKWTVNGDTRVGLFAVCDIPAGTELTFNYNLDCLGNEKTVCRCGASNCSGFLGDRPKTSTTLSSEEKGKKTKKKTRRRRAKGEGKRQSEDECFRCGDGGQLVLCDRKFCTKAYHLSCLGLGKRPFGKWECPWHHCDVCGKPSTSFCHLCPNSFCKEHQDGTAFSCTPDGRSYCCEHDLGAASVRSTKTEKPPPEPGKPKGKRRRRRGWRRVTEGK
* = called active by the depositor; i = inactive; · = no result shown; [ ] = dose if it differs, or a comment.

SMILES	PAX8 inh HTS	LMP1 NFkB inh	Glyco luc inh	Env fusion inh	Shn3 inh set2	NSD2 HMT inh
C[C@]12CC[C@H]3[C@@H](CCC4=CC(=O)CC[C@@]43C)[C@@H]1CC[C@@H]2C(=O)CO	20	66*	-6	-136	4	·
CO[C@H]1CN(C)C(=O)c2cc(NC(=O)c3nc4ccccc4s3)ccc2OC[C@H](C)NC[C@H]1C	7	·	·	·	·	·
CCC(=O)c1cc2c(C)cc(=O)oc2c(C)c1OC(=O)C(C)C	72*	-3	1	·	8	1
COc1ccc(NC(=O)Nc2ccc3c(c2)C(=O)N([C@H](C)CO)C[C@H](C)[C@@H](CN(C)C(=O)NC(C)C)OCCCC[C@@H](C)O3)cc1	9	·	·	1[16.7 µM]	·	·
CN(C)S(=O)(=O)c1ccc(C(=O)Nc2nnc(SCC(=O)N3CCOCC3)s2)cc1	-29	17	1	-11	-1	-3
O=C(CCCc1nc(-c2ccc(Cl)cc2)no1)Nc1cccnc1	9	-3	-1	61*	66	-2
C[C@@H]1CCCCO[C@@H](CN(C)Cc2ccc3c(c2)OCO3)[C@H](C)CN([C@@H](C)CO)C(=O)c2cc(NS(=O)(=O)c3ccc(Cl)cc3)ccc2O1	1	·	·	-16[16.7 µM]	·	·
Cc1ccc(NS(=O)(=O)c2ccc(NC(=O)C(C)Sc3ccc(Cl)cc3)cc2)c(C)c1 (stereo not drawn)	9	60*	-5	27	37	25
O=C(C[C@H]1C[C@@H]2c3cc(NC(=O)c4ccc5c(c4)OCO5)ccc3O[C@@H]2[C@@H](CO)O1)NC1CCCCC1	-2	·	·	16[16.7 µM]	·	·
CCCN1C[C@@H](C)[C@H](OC)CN(C)C(=O)c2ccc(NC(=O)C3CCC3)cc2OC[C@@H]1C	·	·	·	14[16.7 µM]	·	·
C[C@@H]1CN([C@@H](C)CO)C(=O)CCCn2nncc2CO[C@@H]1CN(C)CC1CCCC1	-12	·	·	·	·	·
O=C(CCCN1C(=O)/C(=C/c2cccs2)SC1=S)Nc1cccnc1	31	10	-1	7	4	6
COc1ccc(NC(=O)N(C)C[C@@H]2OCCCC[C@@H](C)Oc3ccc(NC(=O)Nc4cccc5ccccc45)cc3C(=O)N([C@@H](C)CO)C[C@@H]2C)cc1	20	·	·	-6[16.7 µM]	·	·
COc1ccc(S(=O)(=O)N(C)C[C@H]2Oc3ccc(NC(=O)NC4CCCCC4)cc3CC(=O)N([C@H](C)CO)C[C@@H]2C)cc1	·	·	·	4[16.7 µM]	·	·
CCCNC(=O)N[C@H]1C=C[C@H](CC(=O)NC2CCC2)O[C@H]1CO	-11	·	·	-3[16.7 µM]	·	·
CN(Cc1ccccc1)C(=O)c1ccc(Nc2nc(C(N)Cc3ccccc3)cs2)nc1 (stereo not drawn)	25	·	-4	-40	27	3
C=CC[C@@H](CC(=O)N(CCO)Cc1ccccc1)C(=O)NC[C@@H](OC(=O)[C@@H](CC=C)Cc1ccc(F)cc1)c1ccccc1	42	2	-4	26	9	·
O=C(c1cccc(C(F)(F)F)c1)N1CCc2c([nH]c3ccccc23)C1C(F)(F)F (stereo not drawn)	16	-8	0	86*	1	-1
COC(=O)C1=NNC(C(=O)OC)C1c1ccccc1 (stereo not drawn)	-6	84*	1	-60	2	0
COc1ccc(N/C(N)=N/c2nc(C)cc(C)n2)cc1	6	6	6	-12	14	-1
CSC1=C(C#N)C(c2ccccc2C)C(C#N)=C(N)N1 (stereo not drawn)	·	-1	0	62*	-3	2
C[C@@H]1CN([C@@H](C)CO)C(=O)c2cccc(NC(=O)Nc3ccc(C(F)(F)F)cc3)c2O[C@H]1CN(C)Cc1ccc(C(F)(F)F)cc1	-27	·	·	76*[16.7 µM]	·	·
Cc1cc(O)c(C(C)C)cc1C1(c2cc(C(C)C)c(O)cc2C)OC(=O)c2ccccc21	89*	4	-4	68*	40	2
C[C@@H]1CN([C@@H](C)CO)C(=O)c2cc(NS(=O)(=O)c3ccc(Cl)cc3)ccc2O[C@@H](C)CCCCO[C@@H]1CN(C)C(=O)Nc1ccc(F)cc1	5	·	·	-88[16.7 µM]	·	·
COc1ccccc1-c1cc2nc(-c3ccccc3)cc(N3CCN(C(=O)c4ccco4)CC3)n2n1	86*	34	-13	-8	69	·
SMILES	PAX8 inh HTS	LMP1 NFkB inh	Glyco luc inh	Env fusion inh	Shn3 inh set2	NSD2 HMT inh
CC(=O)Nc1ccc(Sc2ccc([N+](=O)[O-])o2)cc1	114*	-100	9	i	99*	15
C[C@H](CO)N1C[C@H](C)[C@H](CN(C)C(=O)c2ccccc2)OCCCC[C@H](C)Oc2ccc(NC(=O)Nc3ccc4c(c3)OCO4)cc2C1=O	12	·	·	61*[16.7 µM]	·	·
Cc1ccc(NC(=O)C2CCC(CNc3c(N4CCC(C)CC4)c(=O)c3=O)CC2)cc1F (stereo not drawn)	-17	33	-1	59*	9	-2
CCOc1cc(/C=N/N=C(N)N)ccc1OCc1ccc(Cl)cc1	31	5	-13	-2	95*	39
C=CC(=O)N1C/C(=C/c2ccc(Cl)cc2)C(=O)/C(=C\c2ccc(Cl)cc2)C1	110*	86*	-20	102*	97*	4
COc1cccc(S(=O)(=O)N[C@H]2CC[C@H](CC(=O)NCc3ccncc3)O[C@H]2CO)c1	-7	·	·	3[16.7 µM]	·	·
CCOC(=O)c1sc2nc(C)nc(NCc3ccccc3OC)c2c1C	34	17	-1	6	65	0
